According to PubChem BioAssay AID1159580 (chemical genetic matrix, 2015):
Values joined by “and” are separate entries in the source; they are usually repeats but may differ in a detail not shown here. Equal entries are not always repeated. Screen size: about 5,500 compounds; about 2,000 (36%) were called active. Another 18% or so got no clear call; they are omitted. Cut-off read from the data, not from the text of the source: active = normalized growth mostly below about 0.91 (no sharp cut-off); inconclusive = no clear call, values can overlap the other calls; inactive = mostly above about 0.92. Some of the results follow.

Test: chemical genetic growth profiling, strain panel (AID 1159580);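 note: tested at 20 µM; growth read once vehicle control cultures reached saturation at 30 °C; 1 = growth at the plate median or of vehicle wells; lower values mean less growth of the strain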
Details: S. cerevisiae deletion strains, growth OD

Measured: normalized growth

O=C1c2ccccc2C(=O)c2c1ccc(O)c2O
inactive: locus YDR195W, strain ref2 0.892
active: locus YAL021C, strain ccr4, stronger effect = lower value 0.213 | locus YAL026C, strain drs2, stronger effect = lower value 0.273 | locus YAL030W, strain snc1, stronger effect = lower value 0.578 | locus YBL061C, strain skt5, stronger effect = lower value 0.44 | locus YBR009C, strain hhf1, stronger effect = lower value 0.532 | locus YBR021W, strain FUR4, stronger effect = lower value 0.671 | locus YBR023C, strain chs3, stronger effect = lower value 0.38 | locus YBR171W, strain sec66, stronger effect = lower value 0.681 | locus YBR229C, strain ROT2, stronger effect = lower value 0.399 | locus YBR231C, strain swc5, stronger effect = lower value 0.3 | locus YBR279W, strain paf1, stronger effect = lower value 0.512 | locus YCL011C, strain gbp2, stronger effect = lower value 0.501 | locus YCL016C, strain dcc1, stronger effect = lower value 0.564 | locus YCL029C, strain bik1, stronger effect = lower value 0.342 | locus YCL061C, strain MRC1, stronger effect = lower value 0.608 | locus YCL069W, strain vba3, stronger effect = lower value 0.52 | locus YCR088W, strain abp1, stronger effect = lower value 0.679 | locus YDL005C, strain med2, stronger effect = lower value 0.663 | locus YDL035C, strain GPR1, stronger effect = lower value 0.231 | locus YDL040C, strain nat1, stronger effect = lower value 0.703 | locus YDL074C, strain BRE1, stronger effect = lower value 0.178 | locus YDL101C, strain DUN1, stronger effect = lower value 0.235 | locus YDL185W, strain tfp1, stronger effect = lower value 0.816 | locus YDL192W, strain arf1, stronger effect = lower value 0.301 | locus YDR001C, strain nth1, stronger effect = lower value 0.722 | locus YDR069C, strain doa4, stronger effect = lower value 0.401 | locus YDR101C, strain arx1, stronger effect = lower value 0.549 | locus YDR137W, strain rgp1, stronger effect = lower value 0.261 | locus YDR159W, strain sac3, stronger effect = lower value 0.722 | locus YDR162C, strain NBP2, stronger effect = lower value 0.0628 | locus YDR297W, strain sur2, stronger effect = lower value 0.559 | locus YDR318W, strain mcm21, stronger effect = lower value 0.34 | locus YDR334W, strain swr1, stronger effect = lower value 0.298 | locus YDR335W, strain msn5, stronger effect = lower value 0.56 | locus YDR388W, stronger effect = lower value 0.149 | locus YDR392W, strain spt3, stronger effect = lower value 0.321 | locus YDR502C, strain sam2, stronger effect = lower value 0.391 | locus YEL003W, strain gim4, stronger effect = lower value 0.504 | locus YEL037C, strain rad23, stronger effect = lower value 0.552 | locus YEL061C, strain CIN8 (second series), stronger effect = lower value 0.694 | locus YEL061C, strain CIN8, stronger effect = lower value 0.39 | locus YER015W, strain faa2, stronger effect = lower value 0.39 | locus YER016W, strain bim1, stronger effect = lower value 0.675 | locus YER110C, stronger effect = lower value 0.412 | locus YER111C, strain swi4, stronger effect = lower value 0.566 | locus YER155C, strain BEM2 (second series), stronger effect = lower value 0.441 | locus YER155C, strain BEM2, stronger effect = lower value 0.276 | locus YER167W, strain BCK2, stronger effect = lower value 0.245 | locus YFR010W, strain ubp6, stronger effect = lower value 0.557 | locus YGL078C, strain dbp3, stronger effect = lower value 0.872 | locus YGL086W, strain mad1, stronger effect = lower value 0.291 | locus YGL167C, strain pmr1, stronger effect = lower value 0.554 | locus YGL173C, strain kem1, stronger effect = lower value 0.248 | locus YGL227W, strain vid30, stronger effect = lower value 0.777 | locus YGL240W, strain doc1, stronger effect = lower value 0.442 | locus YGL248W, strain PDE1, stronger effect = lower value 0.21 | locus YGL253W, strain hxk2, stronger effect = lower value 0.295 | locus YGR078C, strain PAC10, stronger effect = lower value 0.182 | locus YGR135W, strain pre9, stronger effect = lower value 0.394 | locus YGR252W, strain gcn5, stronger effect = lower value 0.456 | locus YHR013C, strain ard1, stronger effect = lower value 0.427 | locus YHR027C, strain rpn1, stronger effect = lower value 0.349 | locus YHR030C, strain SLT2, stronger effect = lower value 0.613 | locus YHR079C, strain IRE1 (second series), stronger effect = lower value 0.434 | locus YHR079C, strain IRE1, stronger effect = lower value 0.67 | locus YHR094C, strain hxt1, stronger effect = lower value 0.417 | locus YHR129C, strain ARP1, stronger effect = lower value 0.216 | locus YHR142W, strain chs7, stronger effect = lower value 0.339 | locus YHR200W, strain rpn10, stronger effect = lower value 0.488 | locus YIL066C, strain RNR3, stronger effect = lower value 0.174 | locus YIL073C, strain SPO22, stronger effect = lower value 0.221 | locus YIL125W, strain kgd1, stronger effect = lower value 0.864 | locus YIR030C, strain dcg1, stronger effect = lower value 0.466 | locus YJL092W, strain hpr5, stronger effect = lower value 0.665 | locus YJL095W, strain BCK1 (second series), stronger effect = lower value 0.22 | locus YJL095W, strain BCK1, stronger effect = lower value 0.0992 and 0.647 | locus YJL115W, strain asf1, stronger effect = lower value 0.644 | locus YJL129C, strain trk1, stronger effect = lower value 0.33 | locus YJL134W, strain LCB3, stronger effect = lower value 0.309 | locus YJL154C, strain vps35, stronger effect = lower value 0.718 | locus YJL164C, strain tpk1, stronger effect = lower value 0.414 | locus YJL166W, strain qcr8, stronger effect = lower value 0.446 | locus YJL168C, strain set2, stronger effect = lower value 0.52 | locus YJL187C, strain SWE1 (second series), stronger effect = lower value 0.192
